The structures appear in SMILES notation. Hit rate of the full screen: of about 420,000 compounds, about 50,000 (12%) were called active. Another 26% or so got no clear call; they are omitted. Calls come from the whole dose curve; as a rule, active = well fitted inhibition curve with a large enough effect; inconclusive = small, poorly fitted or top-dose-only effect; inactive = flat fitted curve, though single readings scatter. What follows is part of a selection rich in actives, with near analogues and random picks from the rest. A call without a number means that no potency is given here. Where a SMILES comes first, the peptide text is derived from it. Bridges are numbered along the chain shown (N, C = ends). [ ]: non-standard residue; d: D form. The star is where a group is joined. X4 = CC[C@H](C)CCCCC(=O)*; Dab = NCC[C@H](N)C(=O)O
Potency is the fitted concentration of half-maximal effect.

A short description of the assay: qHTS for Inhibitors of human tyrosyl-DNA phosphodiesterase 1 (TDP1): qHTS in cells in presence of CPT. Note: nearly all actives have a fitted effect of over 55% in size. The note with it: chicken DT40 Tdp1-/-;hTDP1 cells + 20 nM CPT, ATP luminescence, 48 h; series mostly up to 46.2 µM. In outline: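 Chicken DT40 Tdp1-/- cells stably complemented with human TDP1 were seeded at 400 cells/well in medium containing 20 nM camptothecin, exposed to pin-transferred compounds, and grown at 37 °C for at least 48 hr. Viability was read as ATP luminescence.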
Take `Cc1cc(/C=C2/SC(=O)N(CC(=O)N3CCCC3)C2=O)c(C)n1C`: the Potency entry is “inactive”. The result for `CCOC(=O)N1CCN(Cc2nc3ccc([N+](=O)[O-])cc3c(=O)n2-c2cccc(OC)c2)CC1` reads “inactive”; that for `O=C(CNC(=O)N1CC(=O)Nc2ccccc21)Nc1ccc(Br)cc1F`, “inactive”. In the case of `Cc1nnc(OCC(=O)NCCC2=CCCCC2)c2ccccc12`, the Potency entry was “inactive”. For `C=C(Br)Cn1c(CCCC)nc2ccccc21`, the Potency is 18.4 µM (active).

Take `O=C(CCCn1c(=O)c2sccc2n(CC(=O)NCC2CCCO2)c1=O)NCc1ccco1` (stereo not given): the Potency entry was “inactive”. Take `CC(=O)N/C(=N/c1nc(C)cc(C)n1)Nc1ccc(F)cc1F`: the Potency entry was “inactive”. Take `Cc1ccc(S(=O)(=O)NCC(=O)N2CCOCCOCCOCCOCC2)cc1`: the Potency result is “inactive”. `COc1cc(OC)c(C(=O)NCc2ccc3c(c2)OCO3)cc1OC`: the Potency entry is “inactive”. On to `CC(=O)c1c(C)[nH]c(C(=O)Nc2cc(S(=O)(=O)N(C)C)ccc2C)c1C`, for which the Potency entry was “inactive”. Consider `Cc1ccc2[nH]cc(CCNC(=O)C3CCCCC3)c2c1`, for which the Potency entry is “inactive”. Take `CC[C@H](C)CCCCC(=O)N[C@@H](CCN)C(=O)N[C@H](C(=O)N[C@@H](CCN)C(=O)N[C@H]1CCNC(=O)[C@@H]([C@H](C)O)NC(=O)[C@H](CCN)NC(=O)[C@H](CCN)NC(=O)[C@H](CC(C)C)NC(=O)[C@@H](CC(C)C)NC(=O)[C@H](CCN)NC1=O)[C@@H](C)O` (X4-[Dab]T[Dab][Dab][Dab][dL]L[Dab][Dab][dT]; lactam 4-C): the Potency result is “inactive”.

Turning to `CCN1/C(=C\c2ccc3ccccc3[n+]2CC)Sc2cc(C)ccc21`, the Potency is 0.184 µM (active).

On to `O=C(NCC(O)c1ccc([N+](=O)[O-])cc1)C1CCCCC1` (stereo not given), for which the Potency entry is “inactive”.

Turning to `CCOC(=O)C1=C(C)N(C[C@@H]2CC[C@@H](Cc3ccc(-c4ccccc4)cc3)O2)C(=O)NC1c1ccc([N+](=O)[O-])cc1` (stereo not given in full), the Potency is 23.1 µM (active). The result for `COc1ccc(NC(=O)CCCNC(=O)Cn2cnc3sc4c(c3c2=O)CCCC4)cc1OC` reads “inactive”; that for `COc1ccc(C(=O)NC(=S)NNC(=O)CCc2ccccc2)cc1`, 8.2 µM (active). Take `Cn1nccc1/C=N\NC(=O)c1ccc(Cl)cc1`: the Potency entry was “inactive”. As to `COC(=O)[C@@H]1CC2=CC(=O)CC[C@]2(C)[C@@]23O[C@@H]2C[C@@]2(C)[C@@H](CC[C@@]24CCC(=O)O4)[C@H]13`, the Potency entry was “inactive”.

`COc1ccccc1C1=CC(=O)CCC1`: the Potency result was “inactive”. `O=C(NC1CCCC1)C1c2ccccc2OCC(=O)N1CC(F)(F)F` (stereo not given): the Potency result is “inactive”. Take `CC(=O)C1C(c2ccc(Cl)cc2)NC(=O)NC1(O)C(F)(F)F` (stereo not given): the Potency entry is “inactive”. Take `COc1ccc(OC)c(-c2csc(NC(=O)COC(=O)C3CC3)n2)c1`: the Potency result was “inactive”. In the case of `COc1ccc(CCNc2nc3ccc(C)cc3n3cnnc23)cc1OC`, the Potency is 14.6 µM (active).

In the case of `Cc1cc(Cl)nc(NC(=O)Nc2cccc(Cl)c2)n1`, the Potency entry was “inactive”.

The record behind these values is PubChem BioAssay AID686979 (National Center for Advancing Translational Sciences (NCATS), 2013).
